We go through nine compounds from PubChem BioAssay (Tox21).

Test [1] in a line: qHTS assay to identify small molecule antagonists of the thyroid receptor (TR) signaling pathway - cell viability counter screen (AID 743064). Also: nearly all actives have a fitted effect of over 50% in size. Also: potency is read from the fitted curve at half-maximal effect. In short, it runs like this:
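In rat pituitary GH3.TRE-Luc reporter cells co-exposed to compound and 1 nM T3 for 23.5 h, cytotoxicity was assessed with CellTiter-Fluor in the same wells, read by fluorescence.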

Test [2] can be described thus: qHTS assay to identify small molecule antagonists of the thyroid receptor (TR) signaling pathway (AID 743065). Also: nearly all actives have a fitted effect of over 55% in size. Also: potency is read from the fitted curve at half-maximal effect. In short, it runs like this:
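Antagonism measured as loss of luciferase signal in GH3 cells stably carrying a TRE-luciferase reporter, co-treated with compound and T3 (1 nM final) for 23.5 h at 37 C. Viability was read in the same well by CellTiter-Fluor.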
A general note: Quantitative high-throughput screening tests each substance at several concentrations.

The subject of test [3] is thyroid hormone receptor (rat, GH3 cells). The experiment in a line: qHTS assay to identify small molecule agonists of the thyroid receptor (TR) signaling pathway (AID 743066; calls by dose curve).
Test [4] in a line: qHTS assay to identify small molecule antagonists of the estrogen receptor alpha (ER-alpha) signaling pathway - cell viability counter screen (AID 743074; calls by dose curve;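 also: HEK293 cells carrying ER-alpha-UAS-bla reporter stimulated with 17beta-estradiol; nearly all actives have a fitted effect of over 45% in size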).
Test [5] is described as follows: qHTS assay to identify small molecule antagonists of the estrogen receptor alpha (ER-alpha) signaling pathway using the BG1 cell line - cell viability counter screen (AID 743081).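 Also: compound given together with 17beta-estradiol as the ER stimulus; series mostly up to about 70 µM; nearly all actives have a fitted effect of over 45% in size.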
For the next test, the target named is Aromatase (Homo sapiens) (UniProt P11511). The experiment in a line: qHTS assay to identify aromatase inhibitors (AID 743083). Also: nearly all actives have a fitted effect of over 55% in size. Also: potency is read from the fitted curve at half-maximal effect.
Aromatase (Homo sapiens), sequence (P11511 whole entry, looked up): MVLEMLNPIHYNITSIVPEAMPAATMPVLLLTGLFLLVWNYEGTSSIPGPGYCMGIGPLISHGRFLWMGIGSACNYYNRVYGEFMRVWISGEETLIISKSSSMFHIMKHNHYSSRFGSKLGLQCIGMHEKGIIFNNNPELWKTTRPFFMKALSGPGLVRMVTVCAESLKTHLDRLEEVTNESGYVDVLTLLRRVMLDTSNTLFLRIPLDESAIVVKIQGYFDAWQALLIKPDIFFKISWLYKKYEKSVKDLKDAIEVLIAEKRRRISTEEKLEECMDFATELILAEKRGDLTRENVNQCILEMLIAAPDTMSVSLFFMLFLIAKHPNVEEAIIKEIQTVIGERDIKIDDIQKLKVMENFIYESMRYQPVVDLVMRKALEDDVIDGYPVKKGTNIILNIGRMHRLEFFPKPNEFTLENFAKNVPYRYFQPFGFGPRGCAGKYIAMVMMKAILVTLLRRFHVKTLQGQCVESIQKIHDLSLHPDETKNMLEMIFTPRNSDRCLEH
A short description of test [6]: qHTS assay to identify aromatase inhibitors - cell viability counter screen (AID 743084).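 Also: cells stimulated with testosterone during compound exposure; nearly all actives have a fitted effect of over 55% in size.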 Also: potency is read from the fitted curve at half-maximal effect.
Test [7] addresses Aryl hydrocarbon receptor (Homo sapiens) (UniProt P35869). The experiment in a line: qHTS assay to identify small molecule that activate the aryl hydrocarbon receptor (AhR) signaling pathway (AID 743085).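 Also: HG2L7.5c1 human HepG2 liver cells with stably integrated DRE-driven firefly reporter; series mostly up to about 70 µM; nearly all actives have a fitted effect of over 15% in size.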 Summed up: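 AhR agonist activity is inferred from enhanced light output of a DRE-controlled firefly luciferase reporter in HepG2 cells, measured with ONE-Glo following 24 h treatment at 37C.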

Test [8] is described as follows: qHTS assay to identify small molecule that activate the aryl hydrocarbon receptor (AhR) signaling pathway - cell viability counter screen (AID 743086).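 Also: HepG2 liver cells carrying the AhR DRE luciferase reporter; series mostly up to about 70 µM; nearly all actives have a fitted effect of over 45% in size.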 In short, it runs like this:
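Cytotoxicity counter screen: CellTiter-Fluor signal (30 min, 37 C) in 4000 HepG2 cells/well carrying the DRE-luciferase reporter, following 24 h compound exposure at 37 C.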

The target of test [9] is Peroxisome proliferator-activated receptor gamma (Homo sapiens) (UniProt P37231). Kind of test: qHTS assay to identify small molecule agonists of the peroxisome proliferator-activated receptor gamma (PPARg) signaling pathway (AID 743094; active = well fitted activation curve with a large enough effect in the signal ratio in the repeat runs, not every such curve was filed as active; the % refers to the signal ratio). In short, it runs like this:
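Cell-based bla reporter, HEK293H background, PPARg-driven UAS. Pre-incubation 5 h, 37C, 5% CO2. Compound 17 h, 37C. Substrate 1 h RT; fluorescence.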

A short description of test [10]: qHTS assay to identify small molecule antagonists of the peroxisome proliferator-activated receptor gamma (PPARg) signaling pathway - cell viability counter screen (AID 743194). Also: nearly all actives have a fitted effect of over 55% in size. Summed up: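 Viability was measured as CellTiter-Glo luminescence in GeneBLAzer PPARg UAS-bla HEK293H cells. These cells had been exposed 17 h at 37 C to compounds together with rosiglitazone at 50 nM final, with the beta-lactamase readout taken in the same wells.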

A short description of test [11]: qHTS assay for small molecule agonists of the antioxidant response element (ARE) signaling pathway (AID 743202; active = well fitted activation curve with a large enough effect in the signal ratio in the repeat runs, not every such curve was filed as active; the % refers to the signal ratio). Summed up: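 After 16 hours of compound treatment at 37 C, HepG2 cells with a stably integrated ARE-driven beta-lactamase reporter were loaded 2 hours at room temperature with LiveBLAzer B/G FRET substrate and fluorescence intensity measured.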
Test [12] can be described thus: qHTS assay for small molecule agonists of the antioxidant response element (ARE) signaling pathway - cell viability counter screen (AID 743203; calls by dose curve; also: nearly all actives have a fitted effect of over 55% in size). In short, it runs like this: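 Measured in the same wells as the beta-lactamase ARE reporter, this read-out is CellTiter-Glo luminescence from HepG2 ARE-bla cells given compounds for 16 hrs.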
Test [13] in a line: qHTS assay for small molecule activators of the heat shock response signaling pathway - cell viability counter screen (AID 743209). Also: nearly all actives have a fitted effect of over 50% in size. In short, it runs like this: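 Same-well multiplex: after 2.5 h room-temperature incubation with LiveBLAzer B/G substrate and fluorescence reading, CellTiter-Glo reagent was added to HSE-bla HeLa cells that had received compound for 5 h at 37 C; luminescence read after 30 min.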

Test [14] can be described thus: qHTS assay for small molecule activators of the heat shock response signaling pathway (AID 743210; active = well fitted activation curve with a large enough effect in the signal ratio in the repeat runs, with a control signal flat, not every such curve was filed as active; the % refers to the signal ratio; also: series mostly up to about 63 µM). In short, it runs like this: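 Compound exposure lasted 5 h at 37 C in HeLa cells carrying a heat-shock-element-driven beta-lactamase reporter. Read-out: fluorescence intensity after 2.5 h room-temperature loading with LiveBLAzer B/G FRET substrate.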
Test [15] has as its target Peroxisome proliferator-activated receptor gamma (Homo sapiens) (UniProt P37231). The experiment in a line: qHTS assay to identify small molecule antagonists of the peroxisome proliferator-activated receptor gamma (PPARg) signaling pathway (AID 743191; calls by dose curve; also: series mostly up to about 63 µM; nearly all actives have a fitted effect of over 30% in size). In short, it runs like this:
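Beta-lactamase reporter under UAS control in HEK293H PPARg-bla cells; compound treatment 17 h at 37C. Read-out: fluorescence intensity after 1 h room-temperature incubation with LiveBLAzer B/G FRET substrate.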

Test [16] deals with Estrogen receptor (Homo sapiens) (UniProt P03372). The experiment in a line: qHTS assay to identify small molecule antagonists of the estrogen receptor alpha (ER-alpha) signaling pathway (AID 743069; active = well fitted curve in the direction sought with a large enough effect in the signal ratio in the repeat runs, not every such curve was filed as active; the % refers to the signal ratio). In short, it runs like this:
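Antagonist mode: compounds in DMSO were co-added with 17beta-estradiol to ER-alpha-bla HEK293 cells (2% charcoal-stripped serum) and left 18 h at 37C. Reporter inhibition was measured as FRET fluorescence after 2 h LiveBLAzer substrate at room temperature.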

For test [17] the target is unchanged. Kind of test: qHTS assay to identify small molecule agonists of the estrogen receptor alpha (ER-alpha) signaling pathway (AID 743075; calls by dose curve;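 also: HEK293 GripTite cells with ER-alpha and UAS-driven beta-lactamase reporter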).
Test [18] has the same target. Kind of test: qHTS assay to identify small molecule agonists of the estrogen receptor alpha (ER-alpha) signaling pathway using the BG1 cell line (AID 743079). Also: nearly all actives have a fitted effect of over 20% in size.
Test [19] can be described thus: qHTS assay to identify small molecule antagonists of the estrogen receptor alpha (ER-alpha) signaling pathway using the BG1 cell line (AID 743080; calls by dose curve;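 also: BG1 cells stimulated with 17beta-estradiol alongside compound; series mostly up to about 70 µM; nearly all actives have a fitted effect of over 25% in size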). In short, it runs like this:
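BG1Luc4E2, endogenous ER-alpha, 4xERE-luc; 5 d charcoal-stripped FBS, phenol red free; 24 h plating; cpd + 17beta-estradiol 21.5 h, 37 C/5% CO2; CellTiter-Fluor viability 30 min, then ONE-Glo luciferase 30 min RT.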

Several values for one entry are separate records, joined by “and”; a condition that tells them apart may be missing. Identical values can stand only once. Inconclusive results are not listed. The source holds several records for some structures; these can differ, active in one and inactive in another. Activity calls are given as the source filed them. Unless noted, calls follow the shape of the dose curve; as a rule, active = well fitted curve in the direction sought with a large enough effect in the repeat runs; inconclusive = weak or mixed curves; inactive = no such curve, though single readings can be large; an effect the other way counts as inactive or inconclusive.

Peroxisome proliferator-activated receptor gamma (Homo sapiens), sequence (P37231 whole entry, looked up): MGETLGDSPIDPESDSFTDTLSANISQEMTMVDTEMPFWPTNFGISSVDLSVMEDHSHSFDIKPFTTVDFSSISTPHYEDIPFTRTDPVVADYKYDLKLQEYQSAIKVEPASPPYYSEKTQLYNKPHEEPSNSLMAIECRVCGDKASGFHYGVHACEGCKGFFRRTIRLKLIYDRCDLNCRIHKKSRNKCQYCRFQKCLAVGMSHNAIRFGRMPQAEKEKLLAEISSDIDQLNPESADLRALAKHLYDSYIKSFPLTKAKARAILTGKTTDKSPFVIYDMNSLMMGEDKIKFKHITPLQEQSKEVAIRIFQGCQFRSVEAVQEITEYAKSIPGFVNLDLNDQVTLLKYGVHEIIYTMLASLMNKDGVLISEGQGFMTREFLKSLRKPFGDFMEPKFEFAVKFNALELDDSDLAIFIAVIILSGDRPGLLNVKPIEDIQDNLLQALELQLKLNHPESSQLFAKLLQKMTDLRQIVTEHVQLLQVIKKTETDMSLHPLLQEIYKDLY
Estrogen receptor (Homo sapiens), sequence (P03372 whole entry, looked up): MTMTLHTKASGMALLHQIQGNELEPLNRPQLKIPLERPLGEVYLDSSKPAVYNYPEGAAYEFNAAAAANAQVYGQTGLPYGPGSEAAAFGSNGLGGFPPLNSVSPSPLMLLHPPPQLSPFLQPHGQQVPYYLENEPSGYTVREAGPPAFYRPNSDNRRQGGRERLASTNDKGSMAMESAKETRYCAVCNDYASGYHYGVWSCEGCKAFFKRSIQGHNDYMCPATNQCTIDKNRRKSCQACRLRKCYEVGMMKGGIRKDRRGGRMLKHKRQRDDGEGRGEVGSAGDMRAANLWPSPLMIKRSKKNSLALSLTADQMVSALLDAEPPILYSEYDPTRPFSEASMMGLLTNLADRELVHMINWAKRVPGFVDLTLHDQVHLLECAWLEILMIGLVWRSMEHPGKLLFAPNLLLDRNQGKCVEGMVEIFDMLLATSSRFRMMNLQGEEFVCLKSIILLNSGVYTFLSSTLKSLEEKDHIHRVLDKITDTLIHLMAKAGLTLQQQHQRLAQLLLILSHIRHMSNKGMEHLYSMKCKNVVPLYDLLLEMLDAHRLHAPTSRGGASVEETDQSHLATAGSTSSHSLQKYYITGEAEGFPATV
Aryl hydrocarbon receptor (Homo sapiens), sequence (P35869 whole entry, looked up): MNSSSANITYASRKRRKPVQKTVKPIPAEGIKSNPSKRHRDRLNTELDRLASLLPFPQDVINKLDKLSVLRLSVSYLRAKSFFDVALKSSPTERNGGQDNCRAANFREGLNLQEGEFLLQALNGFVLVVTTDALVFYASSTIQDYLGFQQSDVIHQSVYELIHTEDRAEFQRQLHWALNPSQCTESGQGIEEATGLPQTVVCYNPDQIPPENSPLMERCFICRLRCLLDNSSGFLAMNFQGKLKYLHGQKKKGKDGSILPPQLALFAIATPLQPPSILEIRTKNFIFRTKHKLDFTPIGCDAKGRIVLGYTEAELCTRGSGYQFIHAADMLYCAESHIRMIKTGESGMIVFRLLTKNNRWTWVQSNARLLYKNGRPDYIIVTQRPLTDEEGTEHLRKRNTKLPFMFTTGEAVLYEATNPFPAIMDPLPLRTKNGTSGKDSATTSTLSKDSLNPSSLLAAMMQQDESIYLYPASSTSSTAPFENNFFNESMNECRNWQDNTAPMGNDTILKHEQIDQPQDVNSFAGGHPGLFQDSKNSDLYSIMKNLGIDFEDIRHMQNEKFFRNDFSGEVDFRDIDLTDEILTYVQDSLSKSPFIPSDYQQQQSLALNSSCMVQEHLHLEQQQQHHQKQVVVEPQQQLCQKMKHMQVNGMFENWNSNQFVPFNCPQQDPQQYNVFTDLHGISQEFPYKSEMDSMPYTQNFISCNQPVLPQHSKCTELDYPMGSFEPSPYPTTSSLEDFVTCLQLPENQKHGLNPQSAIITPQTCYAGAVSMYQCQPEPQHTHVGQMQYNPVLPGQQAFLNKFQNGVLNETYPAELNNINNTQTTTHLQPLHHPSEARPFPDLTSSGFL

Consider `CCC(O)OCCCOC` (configuration not stated), for which the Potency entry (in test [1]; in test [2]; in test [3]; in test [5]; with Aromatase (Homo sapiens); in test [6]) was “inactive” each time. Further, the Potency result in test [7], in test [11] and in [14] was “inactive” in each case. In addition, the compound was classed as inactive in [4], in test [8], in test [9], in [10], in [12] and in [13].

On to `OCC(CO)(CBr)CBr`, for which the Potency result (in test [1]; in test [2]; in test [3]; in [5]; in the test with Aromatase (Homo sapiens); in test [6]) was “inactive” each time. Also, the Potency result in test [7], in [11] and in [14] was “inactive” throughout. For the same compound, the compound was classed as inactive in test [4], in [8], in test [9], in [15], in test [10] and in test [12]. Further, the result in test [13] was inactive.

As to `CCCCCCCCCCCCOCCO`, the Potency result (in test [1]; in [2]; in test [3]; in test [5]; in the test with Aromatase (Homo sapiens); in test [6]) was “inactive” throughout. Moreover, the Potency entry in test [7], in test [11] and in test [14] was “inactive” in each case. For the same compound, the call in test [4], in test [8], in test [9], in test [10], in [12] and in test [13] was inactive.

On to `CC[C@H](C)C(=O)O[C@H]1C[C@@H](C)C=C2C=C[C@H](C)[C@H](CC[C@@H]3C[C@@H](O)CC(=O)O3)[C@H]21`, for which the Potency in test [1] was 62 µM (active) and 60.8 µM (active); in test [2], 62 µM (active) and 54.2 µM (active); with Aromatase (Homo sapiens) it was 11.9 µM (active) and 34.9 µM (active) and 27.2 µM (active); in [6], “inactive and 62 µM (active)”. In addition, the Potency result in test [3], in test [16], in test [17], in test [18], in test [5] and in [7] was “inactive” throughout. Besides, the Potency entry in test [14] is “inactive”. In addition, the result in test [4], in [8], in test [9], in [15], in test [10] and in test [12] was inactive.

In the case of `O=C(O)c1ccccc1C(c1ccc(O)cc1)c1ccc(O)cc1`, the Potency entry in [1], in test [2], in [3], in test [16], in test [17] and in test [18] was “inactive” throughout. Moreover, the Potency entry (in [19]; in test [5]; with Aromatase (Homo sapiens); in [6]; in test [7]; in test [14]) was “inactive” each time. The result in [8], in [9], in test [15], in [12] and in [13] was inactive.

With `CCCC(C)=O`, the Potency result (in test [1]; in test [2]; in [3]; in test [5]; with Aromatase (Homo sapiens); in test [6]) was “inactive” each time. The Potency result in test [7], in test [11] and in [14] was “inactive” throughout. Further, the compound was classed as inactive in test [4], in test [8], in [9], in test [15], in test [10] and in test [12]. Also, the compound was called inactive in test [13].

Consider `CC1CCC(C(C)C)C(O)C1` (configuration not stated), for which the Potency result (in [1]; in [2]; in test [3]; in test [5]; with Aromatase (Homo sapiens); in test [6]) was “inactive” each time. Further, the Potency entry in test [7] and in test [11] was “inactive” throughout. The result in test [4], in test [8], in [9], in test [15], in test [10] and in test [12] was inactive.

For `Cc1cnc(C(=O)NCCc2ccc(S(=O)(=O)NC(=O)NC3CCCCC3)cc2)cn1`, the Potency entry in test [1], in test [2], in test [3], in test [16], in [17] and in [18] was “inactive” each time. Besides, the Potency entry in test [19], in [5], in test [6] and in test [14] was “inactive” in each case. The compound was classed as inactive in test [4], in test [8], in [9], in [10], in [12] and in test [13].

As to `O=C(O)c1cc(O)c(O)c(O)c1`, the Potency result is “inactive and 55 µM (active)” in test [1]; “inactive and 49 µM (active)” in test [6]. Moreover, the Potency result in test [2], in test [3], in [16], in test [17], in [18] and in test [19] was “inactive” throughout. Further, the Potency entry (in test [5]; with Aromatase (Homo sapiens); in test [7]; in test [14]) was “inactive” each time. The call in [4], in test [9], in test [10] and in test [12] was inactive.
